PubChem BioAssay (NCI)
This is part of a sample that, as a whole, favours compounds with a hit. Of some 83,000 tested, about 20% had one in any assay.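 Cells were grown in 96-well plates and exposed to the test compound at a single concentration for 48 hours; results are reported as percent growth, with values below 10 considered active.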 The source made the active and inactive calls.

Experiments:
Assay in all cases: NCI-60 one-dose screen, 48 h (100 = growth as untreated, 0 = no growth, -100 = all killed)
Conditions in all cases: 10 µM unless noted
[1] = tested on: EKVX NSCLC
[2] = tested on: SN12C renal
[3] = tested on: UO-31 renal
[4] = tested on: TK-10 renal
[5] = tested on: ACHN renal
[6] = tested on: CAKI-1 renal
[7] = tested on: A498 renal
[8] = tested on: CCRF-CEM leukemia
[9] = tested on: MOLT-4 leukemia
[10] = tested on: SR leukemia
[11] = tested on: RPMI-8226 leukemia
[12] = tested on: OVCAR-8 ovarian
[13] = tested on: OVCAR-5 ovarian
[14] = tested on: OVCAR-4 ovarian
[15] = tested on: SK-OV-3 ovarian
[16] = tested on: IGROV1 ovarian
[17] = tested on: OVCAR-3 ovarian
[18] = tested on: NCI/ADR-RES ovarian

Measured: growth

Cn1ncc(Cl)c1-c1cc(C(=O)N[C@H](CN)Cc2ccc(F)c(F)c2)oc1Cl
active: [1] 6.1% | [3] -19.8% | [4] -91% | [5] 4.47% | [6] -34.2% | [7] -78.9% | [8] 3.82% | [9] -4.62% | [10] -10.6% | [11] -5.77% | [12] -38.4% | [13] 5.81% | [15] -41.6% | [16] -23.8% | [18] 8.92%
inactive: [2] 16.5% | [14] 24.8% | [17] 18.2%

C=CC(=O)N1CCC(Oc2cc3c(Nc4ccc(Cl)c(Cl)c4F)ncnc3cc2OC)CC1
inactive: [1] 18.7% | [2] 15.8% | [8] 20.9% | [11] 35% | [12] 18.4% | [13] 25.3% | [14] 39% | [17] 19.4%
active: [3] -31.6% | [4] -7.41% | [5] -3.88% | [6] -34.2% | [7] -69.8% | [9] -10.5% | [10] -20.2% | [15] -37.4% | [16] -44.8% | [18] -16.8%

Cc1cc(-c2cc(OC(=O)c3ccccc3)ccc2Cl)cc2nnc(Nc3ccc(OCCN4CCCC4)cc3)nc12
inactive: [1] 92.3% | [2] 66.3% | [3] 73.9% | [4] 89.7% | [5] 74.2% | [6] 86.3% | [7] 94.3% | [9] 73.1% | [11] 74.4% | [12] 68.6% | [13] 81% | [15] 52.6% | [16] 69.4% | [17] 86.3% | [18] 110%
active: [8] 3.09% | [10] 0.433% | [14] -40.5%

Cc1cccc(Cl)c1NC(=O)c1cnc(Nc2cc(N3CCOCC3)cc(S(C)(=O)=O)c2)s1
active: [3] 2.76% | [4] -64.6% | [5] -2.99% | [6] -27.7% | [7] -13.6% | [12] -2.17% | [15] -23.8% | [16] -49.1%
inactive: [1] 27.7% | [2] 28.6% | [8] 72.7% | [9] 24.8% | [10] 43.3% | [11] 70.5% | [13] 15.6% | [14] 53.8% | [17] 32.1% | [18] 64.4%

COc1cc2ncnc(Nc3ccc(F)c(Cl)c3)c2cc1NC(=O)/C=C/CN1CCCCC1
active: [1] -40.3% | [2] -76.1% | [3] -90.2% | [4] -88.8% | [5] -97.9% | [6] -85.4% | [7] -80.4% | [8] 6.37% | [9] -13.1% | [10] -14.5% | [11] -31.2% | [12] -38.2% | [13] -22% | [14] -57.5% | [15] -93.5% | [16] -47.7% | [17] -83.2% | [18] -55%

Cc1cc(Nc2nc(N[C@@H](C)c3ncc(F)cn3)ncc2Cl)n[nH]1
active: [7] -2.39% | [10] 7%
inactive: [1] 99.6% | [2] 77.6% | [3] 51% | [4] 82.8% | [5] 63.4% | [6] 70.1% | [8] 76.6% | [9] 62.3% | [11] 89.9% | [12] 88.1% | [13] 59.8% | [14] 91.6% | [15] 75.3% | [16] 45% | [17] 93.3% | [18] 87.5%

Cc1ccc(Nc2nccc(N(C)c3ccc4c(C)n(C)nc4c3)n2)cc1S(N)(=O)=O
active: [3] -2.51% | [7] -57% | [9] 5.93% | [13] 9.38% | [15] -1.9% | [16] 3.2%
inactive: [1] 25.7% | [2] 25.7% | [4] 21.2% | [5] 25.8% | [6] 15.1% | [8] 34% | [10] 18% | [11] 20.8% | [12] 20.4% | [14] 31.3% | [17] 39.9% | [18] 48.5%

Cn1cnc2c(F)c(Nc3ccc(Br)cc3Cl)c(C(=O)NOCCO)cc21
active: [7] -37% | [13] 7.92%
inactive: [1] 54.4% | [2] 65.9% | [3] 40.9% | [4] 33.7% | [5] 52.1% | [6] 40.2% | [8] 95.8% | [9] 92.2% | [10] 75% | [11] 69.9% | [12] 66.4% | [14] 65.5% | [15] 51.5% | [16] 25.3% | [17] 106% | [18] 68.6%

CC(=O)c1cnc2ccc(-c3cc(Cl)c(O)c(Cl)c3)nc2c1NC1CCC(CN(C)C)CC1 (stereo not drawn)
active: [1] -15.9% [2.5 µM] | [2] -7.95% [2.5 µM] | [3] -33.1% [2.5 µM] | [4] -59.7% [2.5 µM] | [5] -0.784% [2.5 µM] | [6] -49.4% [2.5 µM] | [7] -88% [2.5 µM] | [8] 1.45% [2.5 µM] | [9] -36.4% [2.5 µM] | [10] -16% [2.5 µM] | [11] -24.3% [2.5 µM] | [12] -22.9% [2.5 µM] | [13] 2.38% [2.5 µM] | [14] -9.08% [2.5 µM] | [15] -32.6% [2.5 µM] | [16] -17.3% [2.5 µM] | [17] 2.02% [2.5 µM] | [18] -13.7% [2.5 µM]

Cc1ccc(NC(=O)c2ccc(CN3CCN(C)CC3)cc2)cc1Nc1nc(-c2cccnc2)cs1
inactive: [1] 48.3% | [2] 74% | [3] 82.9% | [4] 88.3% | [5] 48.3% | [6] 78% | [7] 64.8% | [8] 11.8% | [11] 13.2% | [12] 34.5% | [13] 98.7% | [14] 62.6% | [15] 75.3% | [16] 62.3% | [17] 79.6% | [18] 55.7%
active: [9] 5.98% | [10] -3.75%

COc1cccc(NC(=O)Nc2ccc(Nc3ncnc4sc5c(c34)CCN(C(=O)CCl)C5)cc2)c1
inactive: [1] 109% | [2] 96.3% | [3] 66.6% | [4] 122% | [5] 88.7% | [6] 94.2% | [7] 93.1% | [8] 88.4% | [9] 92.8% | [10] 77.8% | [11] 93.3% | [12] 84.4% | [13] 103% | [14] 126% | [15] 93.8% | [16] 82.6% | [17] 104% | [18] 102%

Cc1nc(-c2cn3c(n2)-c2ccc(-c4cnn(C(C)(C)C(N)=O)c4)cc2OCC3)n(C(C)C)n1
active: [3] 5.32% | [4] 8.61% | [7] -31.3% | [15] -22.1% | [16] -10.7%
inactive: [1] 36.1% | [2] 25.7% | [5] 15.9% | [6] 21.1% | [8] 26.4% | [9] 15.2% | [10] 30.1% | [11] 39.3% | [12] 32.9% | [13] 28.8% | [14] 62.5% | [17] 24.5% | [18] 39.2%

FC(F)(F)c1ccc(CNc2ccc(Cc3c[nH]c4ncc(Cl)cc34)cn2)cn1
inactive: [1] 30.3% | [2] 52.2% | [3] 10.7% | [4] 18.3% | [5] 31.6% | [6] 25.2% | [7] 18.3% | [8] 23.4% | [10] 11.1% | [11] 26.3% | [12] 14.3% | [13] 30.5% | [14] 30% | [15] 16% | [16] 41% | [17] 41.6% | [18] 12.6%
active: [9] 7.19%

Nc1ncnc2c1c(-c1cccc(OCc3ccccc3)c1)cn2C1CC(CN2CCC2)C1 (stereo not drawn)
inactive: [1] 30.1% | [2] 35.5% | [4] 28.4% | [5] 18.7% | [12] 34.9% | [13] 36% | [14] 57.4% | [15] 40.2% | [16] 22.4% | [17] 58.8% | [18] 35.4%
active: [3] -66.6% | [6] 7.5% | [7] -1.47% | [8] 5.52% | [9] -14.5% | [10] -17.7% | [11] -24%

CC(C)(C)c1nc(-c2cccc(NS(=O)(=O)c3c(F)cccc3F)c2F)c(-c2ccnc(N)n2)s1
inactive: [1] 97.7% | [2] 80.1% | [3] 37.1% | [4] 65.2% | [5] 59.3% | [6] 56.4% | [7] 135% | [8] 59% | [9] 39.4% | [10] 50.4% | [11] 75.5% | [12] 94.7% | [13] 41.1% | [14] 114% | [15] 71.9% | [16] 64.5% | [17] 103% | [18] 95.5%

CNc1ncc2cc(-c3cc(NC(=O)NCCC(C)(C)C)c(F)cc3C)c(C)nc2n1
active: [3] 3.87% | [4] -4.98% | [5] 5.23% | [6] 4.36% | [7] -35.4% | [13] 6.28% | [15] -26% | [16] -10.2%
inactive: [1] 29.4% | [2] 18.6% | [8] 63.1% | [9] 20.6% | [10] 17.7% | [11] 21% | [12] 27% | [14] 33.2% | [17] 54.5% | [18] 24.7%

COc1cc(Nc2ncc(F)c(Nc3ccc4c(n3)N(COP(=O)(O)O)C(=O)C(C)(C)O4)n2)cc(OC)c1OC
inactive: [1] 32.7% | [2] 22.8% | [8] 29.9% | [9] 29.6% | [10] 21.6% | [11] 46.4% | [12] 28.7% | [13] 17.6% | [14] 44.1% | [17] 43.4% | [18] 20.5%
active: [3] -23.9% | [4] -43.8% | [5] 6.43% | [6] -54.1% | [7] -70.9% | [15] -41.4% | [16] -17.6%

Cc1nc2ccc(-n3ncc(C(=O)c4cc5ccccc5[nH]4)c3N)cc2[nH]1
inactive: [1] 63.9% | [2] 61.2% | [3] 48.9% | [4] 71.3% | [5] 49.8% | [6] 62.2% | [8] 43.8% | [9] 25.1% | [10] 14.6% | [11] 45.2% | [12] 41.9% | [13] 65.9% | [14] 71.1% | [15] 49.6% | [16] 37.2% | [17] 63.2% | [18] 66%
active: [7] 8.03%

CC1=CC2c3oc(-c4ccccc4)c(C(=O)c4ccccc4)c3CNC2C=C1 (stereo not drawn)
inactive: [1] 107% | [2] 88.5% | [3] 72.2% | [4] 96% | [5] 87.4% | [6] 94.8% | [7] 100% | [8] 76.1% | [9] 101% | [10] 89.6% | [11] 105% | [12] 83.6% | [13] 88.8% | [14] 117% | [15] 83.3% | [16] 102% | [17] 106% | [18] 94.6%

CC(=O)C1CC(C)CCC1C(C)C (stereo not drawn)
inactive: [1] 106% | [2] 83.8% | [3] 67.4% | [4] 83.2% | [5] 87.8% | [6] 122% | [7] 92.4% | [8] 70.5% | [9] 83.1% | [10] 78.9% | [11] 56.3% | [12] 109% | [13] 105% | [14] 61.4% | [15] 108% | [16] 99.2% | [17] 94.7% | [18] 86.4%

O=C(c1c(F)ccc(NS(=O)(=O)N2CC[C@@H](F)C2)c1F)c1c[nH]c2ncc(-c3cnc(C4CC4)nc3)cc12
active: [15] 3.3%
inactive: [1] 58.5% | [2] 48% | [3] 25.9% | [4] 41.7% | [5] 34.5% | [6] 16.7% | [7] 62.7% | [8] 47.6% | [9] 16.3% | [10] 21.6% | [11] 36.3% | [12] 31.7% | [13] 58.3% | [14] 64.2% | [16] 17% | [17] 69.4% | [18] 102%
